Reference: PubChem BioAssay (NCATS)
Inconclusive results are not listed. Calls follow the shape of the dose curve; as a rule, active = well fitted inhibition curve with a large enough effect; inconclusive = small, poorly fitted or top-dose-only effect; inactive = flat fitted curve, though single readings scatter.

Assay: Drug repurposing screens with cells derived from glioblastoma tumor samples (AID 1345199); also: nearly all actives have a fitted effect of over 40% in size
Settings: GBM patient neurospheres viability, ATP luminescence, 48 h
Description: CD133+ cells were isolated from GBM patient biopsies and cultured as neurospheres. Neurospheres from four patients were used to screen the NCATS pharmaceutical collection (NPC) library of approved drugs and bioactive compounds. […] The neurospheres were incubated with drugs for 48 hours in 1536-well format, then assayed with an ATP content cell viability assay. […] These hits were cherry picked to confirm activity in the four original GBM lines screened plus three other slower growing GMB lines (unable to yield enough cells for a full primary screen). Variable activities of the confirmed primary hits in the different GBM patient lines were observed. The patient line 206 responded to the greatest number of compounds and line 923 responded to the least amount of active compounds.

[1] = at 20 µM (top of the series), tumour line C
[2] = at 21.2 µM (top of the series), tumour line B
[3] = at 21.2 µM (top of the series), tumour line D
[4] = at 45.9 µM (top of the series), tumour line B
[5] = at 45.9 µM (top of the series), tumour line D
[6] = at 46 µM (top of the series), tumour line A
[7] = at 46.1 µM (top of the series), tumour line C

Measured: activity, negative = cell killing
% is scaled to controls: 0 for no effect and ±100 for the full control effect.

C#CCN(C)Cc1ccccc1
inactive: [1] -8.08% | [2] -12.4% | [3] -7.66% | at 21.3 µM (top of the series), tumour line A -32.1%

CS(=O)(=O)c1ccc([C@@H](O)[C@@H](CF)NC(=O)C(Cl)Cl)cc1
inactive: [1] -23.2% | [2] -19.6% | [3] -7.33%

CC(=O)CCC(=O)O
inactive: [4] -11.2% | [5] -13.2% | [6] -21% | [7] -0.404%

CCOC(=O)c1ccc(O)cc1
inactive: [4] -7.74% | [5] 6.74% | [7] -0.513%

N[C@H](C(=O)O)c1ccc(O)cc1
inactive: [4] -10.5% | [5] -7.17% | [6] -28.4% | [7] -10.2%

CC[C@@]1(c2ccccc2)NC(=O)N(C)C1=O
inactive: [4] -13.7% | [5] -9.17% | [7] 9.18%

CCCCc1ncc(/C=C(\Cc2cccs2)C(=O)O)n1Cc1ccc(C(=O)O)cc1
inactive: [4] -7.78% | [5] 9.77% | [6] -19.8% | [7] -1.88%

COc1ccccc1O
inactive: [4] -3.97% | [5] 4.42% | [6] -31.4% | [7] 30.9% | at 91.6 µM (top of the series), tumour line B -1.8% | at 91.6 µM (top of the series), tumour line D -26.1% | at 99.2 µM (top of the series), tumour line C -15%

OC[C@H]1O[C@@H](O[C@@H]2[C@@H](CO)O[C@](O)(CO)[C@H]2O)[C@H](O)[C@@H](O)[C@H]1O
inactive: [4] -1.82% | [5] 8.93% | [6] -20.9% | [7] -24.2%

Nc1cc(=O)[nH]c(N)n1
inactive: [4] 1% | [5] -2.29% | [6] -24.4% | [7] 6.18%
